# Entries with a potency or affinity are not part of this list. The source made the active and inactive calls.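 The calls were made as follows: active = compounds lowering fluorescence with a fitted half-maximal concentration at or below a set limit tied to top dose; inconclusive = flat curve with 30 to 70% inhibition, or poor fit; inactive = the rest.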
# Target: Caspase-9 (Homo sapiens) (UniProt P55211)
# Experiment: inhibitors of purified CASP9 protease – biochemical, fluorescence, plate reader, cherry-picked samples, selectivity assay for caspase-6 inhibitor project, dose response (AID 743293)
# Conditions: purified caspase-9, Z-LEHD-R110 cleavage fluorescence; series mostly up to 35 µM
# Chain of Caspase-9 (Homo sapiens) (P55211 whole entry, looked up): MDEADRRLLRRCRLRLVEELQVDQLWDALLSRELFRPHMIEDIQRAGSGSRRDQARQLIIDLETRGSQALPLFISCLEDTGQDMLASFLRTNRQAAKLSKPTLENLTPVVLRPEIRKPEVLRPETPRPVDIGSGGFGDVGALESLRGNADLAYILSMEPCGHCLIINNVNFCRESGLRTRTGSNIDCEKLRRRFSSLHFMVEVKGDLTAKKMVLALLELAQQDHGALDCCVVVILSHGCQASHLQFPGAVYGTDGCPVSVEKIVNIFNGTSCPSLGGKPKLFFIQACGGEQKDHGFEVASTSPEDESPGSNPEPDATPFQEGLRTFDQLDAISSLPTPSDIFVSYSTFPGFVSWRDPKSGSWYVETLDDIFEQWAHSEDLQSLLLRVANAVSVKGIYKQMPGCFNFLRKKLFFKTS
smiles,measurement,value
CC(Cc1ccc(O)cc1)NCC(O)c1ccc(O)c(O)c1 (stereo unspecified),outcome,inactive
